High-throughput results from PubChem BioAssay.
A549 viability = counter-screen for Nrf2 inhibitors: cytotoxicity in A549 cells; A549 ARE-Fluc cells, CellTiter-Fluor viability, 18-24 h; 390,000 tested, 0.16% active; Potency, µM (top dose mostly 46 µM), hits mostly inhibitors
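A549 ARE_Fluc cells in 5% FBS OPTI-MEM were exposed to compounds in concentration-response for 18-24 h at 37 deg C. Viability was read by CellTiter-Fluor fluorescence (Ex 405/Em 525) after 30 min, before the luciferase read.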
mIDH1 inhibitor = blocks human mutant IDH1 R132H enzyme; 390,000 tested, 0.093% active; IDH1-R132H enzyme, NADPH consumption, diaphorase/resazurin fluorescence; Potency, µM (series often up to 76.6 µM), most hits filed as inhibitors; note: nearly all actives have a fitted effect of over 65% in size
Target sequence (O75874 whole entry R132H, stated change not applied): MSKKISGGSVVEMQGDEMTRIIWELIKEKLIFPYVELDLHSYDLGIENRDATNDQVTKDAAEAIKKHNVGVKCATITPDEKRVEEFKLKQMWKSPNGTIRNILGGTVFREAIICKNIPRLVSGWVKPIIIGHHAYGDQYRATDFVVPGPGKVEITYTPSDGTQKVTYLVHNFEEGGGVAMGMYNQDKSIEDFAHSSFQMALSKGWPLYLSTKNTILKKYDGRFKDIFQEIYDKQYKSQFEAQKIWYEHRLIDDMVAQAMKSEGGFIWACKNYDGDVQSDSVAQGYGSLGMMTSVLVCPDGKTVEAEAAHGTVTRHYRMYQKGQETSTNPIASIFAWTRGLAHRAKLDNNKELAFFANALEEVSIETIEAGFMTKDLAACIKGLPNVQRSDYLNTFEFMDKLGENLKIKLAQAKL
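IDH1-R132H (0.5 ug/mL dispensed) in pH 7.5 Tris buffer was preincubated 30 min with compound, then given a substrate mix of 0.016 mM NADPH and 2 mM alpha-KG for 80 min at room temperature; remaining NADPH was read by diaphorase/resazurin fluorescence.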
TrxR1 substrate = substrates of rat thioredoxin reductase 1; O89049; purified TrxR1 substrate turnover, NADPH consumption readout; Potency, µM (top dose mostly 114 µM); 390,000 tested, 0.01% active; AID 588456; note: nearly all actives have a fitted effect of over 50% in size
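Rat TrxR1, dispensed at 90 nM, was prereduced with 400 uM NADPH (final) for 5 min at ~22 deg C, then incubated with compound 15 min before 400 uM selenite. A first-read NADPH fluorescence drop versus no-compound background flagged substrates.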
Nrf2 inh = blocks Nrf2 signaling; 360,000 tested, 2.1% active; Potency, µM (titrated, usually from 46 µM), actives largely listed as inhibitors; A549 ARE-Fluc reporter, luciferase luminescence, 18-24 h; AID 504444; note: nearly all actives have a fitted effect of over 60% in size
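A549 ARE_Fluc cells (5000/well, 5% FBS OPTI-MEM) pre-incubated 2 h, then treated with compounds 18-24 h at 37C/5% CO2 in concentration-response. CellTiter-Fluor viability read first; BugLite luciferase luminescence after 15 min at room temperature gives Nrf2 activity.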
TrxR1 inh = inhibitors of rat thioredoxin reductase 1; O89049; recombinant rTrxR1, NADPH fluorescence consumption, selenite substrate; Potency, µM (doses to about 114 µM), actives largely listed as inhibitors; 390,000 tested, 1% active; AID 588453; note: nearly all actives have a fitted effect of over 65% in size
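Rat TrxR1 (90 nM in the dispensed reagent) was pre-reduced with 400 uM NADPH for 5 min at room temperature, then incubated with compound for 15 min. After 400 uM selenite was added, NADPH fluorescence (Ex 340/Em 450 nm) was followed for 8 min.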
Mito fusion act = inhibitors of mitochondrial division or activators of mitochondrial fusion; S. cerevisiae fusion-defective mutant growth rescue, CellTiterGlo 48 h; Potency, µM (doses to about 46.1 µM), most hits filed as activators; 320,000 tested, 0.23% active; AID 485298; note: nearly all actives have a fitted effect of over 45% in size
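Luminescent cell viability in 1536-well qHTS format served as the measure of rescued growth in ts fusion-mutant S. cerevisiae cultured on non-fermentable YPEG for 48 hours at 37C.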
Of the large screens only hits and unclear results are named; the others gave an inactive call; ! = not active in a repeat. Rows were chosen to be rich in hits. Some 3.1% of all compounds tested hit in one or more screens of this group. Calls come from the whole dose curve; as a rule, active = well fitted curve in the direction sought with a large enough effect; inconclusive = small, poorly fitted or top-dose-only effect, or another doubt; inactive = no such curve, though single readings can be large; an effect the other way counts as inactive or inconclusive.

COc1ccc(OC)c(NC(=O)CSc2nc3ccccc3c(=O)n2CCC(=O)NC2CCCCC2)c1	none (no result: Nrf2 inh, Mito fusion act)
CCOC(=O)NC(=O)COC(=O)CCCSc1nc2ccccc2s1	Nrf2 inh 18µM
C=C1C[C@@]23CC[C@H]4[C@@](C)(CCC[C@@]4(C)C(=O)O)[C@@H]2CC[C@]1(O)C3	Mito fusion act inconclusive (no result: A549 viability, mIDH1 inhibitor, Nrf2 inh)
COC(=O)c1c(NC(=O)c2c(OC)cccc2OC)sc2c1CCCC2	none (no result: Mito fusion act)
CCn1ccc(C(=O)Nc2ccc(S(=O)(=O)Nc3ccccc3OC)cc2)n1	Nrf2 inh 15µM
Cc1ccc(NC(=O)NC(=O)CN2CCN(c3ccc(O)cc3)CC2)c(C)c1	Nrf2 inh 23.1µM
O=C(Nc1ccn(Cc2ccccc2F)n1)c1ccc(COc2ccc(Br)cc2)cc1	A549 viability inconclusive, Nrf2 inh 6.5µM
Cc1cc(=O)[nH]c2nnc(SCCC(C)C)n12	none (no result: Nrf2 inh, Mito fusion act)
CCN(CC)CCn1c2ccccc2c2cnc(N)c(C#N)c21	A549 viability inconclusive, Nrf2 inh 5.17µM
O=C(Nc1cccc(F)c1)c1cccnc1NCCc1ccccc1	Nrf2 inh 23µM, Mito fusion act inconclusive
CCN(CC)c1ccc2nc3c4ccccc4c(=O)cc-3oc2c1	Nrf2 inh inconclusive
COc1ccc(-c2nc(CS(=O)CC(=O)NC3CCCCC3)c(C)o2)cc1OC (centres undefined)	Nrf2 inh inconclusive, TrxR1 inh 50µM
Cc1ccc(-c2nc(CS(=O)CC(=O)NC3CC3)c(C)o2)cc1 (centres undefined)	none
Cc1ccc2oc(-c3ccc(C)c(NC(=O)COc4ccc(Cl)cc4)c3)nc2c1	none (no result: A549 viability, mIDH1 inhibitor, Nrf2 inh, Mito fusion act)
CC(Nc1ccc(F)cc1)=[N+](C)CCNS(=O)(=O)c1ccc(Cl)cc1	TrxR1 inh 79.4µM
O=c1[nH]c(CN2CCN(c3ccccn3)CC2)nc2c(Br)cc(Br)cc12	A549 viability inconclusive, Nrf2 inh 23µM
C=CC[C@@H](Cc1ccc(F)cc1)C(=O)OC[C@H]1CCCN1C(=O)[C@@H](CC=C)CC(=O)N[C@H](CO)Cc1ccccc1	A549 viability inconclusive, Nrf2 inh 18µM (no result: Mito fusion act)
Cn1c2c(c3cnc4cc(Cl)ccc4c31)CN(Cc1ccc(Cl)cc1)CC2	A549 viability inconclusive (no result: mIDH1 inhibitor, Mito fusion act)
COc1ccc(-c2csc3ncnc(N4CCN(c5ccccc5OC)CC4)c23)cc1	A549 viability inconclusive, Nrf2 inh 23µM
O=C(O[C@H]1[C@H](Cc2ccccc2)NS(=O)(=O)[C@H]2C[C@@H]3C=C[C@]12O3)c1ccccc1Br	none (no result: A549 viability, mIDH1 inhibitor, Nrf2 inh, Mito fusion act)
COc1ccc(C(=O)Nc2ccccc2-c2nc3ccccc3s2)cc1OC	A549 viability inconclusive (no result: Mito fusion act)
COC(=O)c1ccccc1NC(=O)CCCn1nc(C)c2sc3ccccc3c2c1=O	Nrf2 inh inconclusive (no result: Mito fusion act)
COc1cc2cc(C#N)c(SCC(=O)OC(C)C)nc2cc1OC	Nrf2 inh inconclusive (no result: mIDH1 inhibitor, Mito fusion act)
COCCn1nnnc1C(c1ccc(OC)c(OC)c1)N1CCN(c2nc3ccccc3s2)CC1 (centres undefined)	Nrf2 inh 9.2µM
CC1(C)Cc2ccccc2/C(=C/C(=O)N2CCCCCC2)N1	Nrf2 inh 25.9µM
CC(C)(C)OC(=O)NCCCCCNC(=O)c1nc[nH]c1C(=O)NCc1ccc(CNC(=O)OC(C)(C)C)cc1	A549 viability inconclusive, Nrf2 inh 13µM (no result: Mito fusion act)
COC(=O)c1ccc(-n2c(CCC(=O)O)ccc2-c2ccc(C)cc2)cc1	TrxR1 inh 45µM
CCOC(=O)CCCCC(=O)c1[nH]c(=O)[nH]c1CSc1nc2ccccc2[nH]1	TrxR1 inh 3.2µM
COc1cccc(-c2nc(CS(=O)(=O)CC(=O)NC3CCCC3)c(C)o2)c1	Nrf2 inh 20.6µM
COc1cccc(-c2nc(CS(=O)(=O)CC(=O)NC3CCC(C)CC3)c(C)o2)c1 (centres undefined)	Nrf2 inh inconclusive, Mito fusion act inconclusive
Clc1cccc(N2CCN(c3ncnc4c3nc3n4CCCCC3)CC2)c1	A549 viability inconclusive, Nrf2 inh 13µM (no result: Mito fusion act)
